# Source: PubChem BioAssay
# Dicer inh: inhibitors of Dicer pre-microRNA processing, primary screen, biochemical, cat-ELCCA, chemiluminescence; actives 6% (n = 47,000); Endoribonuclease Dicer (Homo sapiens), Q9UPY3; z-score at 25 µM; cat-ELCCA pre-miR-21 Dicer processing; active compounds read high; in the data active means z-score above about 3, passing the limit was not always enough;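 further: plate controls were vehicle for no effect and no enzyme for full effect; higher signal means more uncleaved substrate so more Dicer inhibition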
# * marks the source's active call; other numbers are inactive results; ! = not active in a repeat. The sample as a whole holds a higher share of hits than the screen did.
SMILES,Dicer inh
CCCCC(=O)N(c1ccc2oc(=O)sc2c1)S(=O)(=O)c1ccc(C(=O)O)cc1,-1.1
COc1ccccc1C1CCN(C(=O)[C@@H](C)N2CCN(c3ccc(C(F)(F)F)cn3)CC2)CC1,0.46
O=C(Nc1ccccc1)Nc1nc(-c2ccc(F)c(F)c2)cs1,2.3
COc1ccc(Cc2c(Cl)nc(SC)nc2Cl)cc1,-0.78
Cc1cc(NS(=O)(=O)c2ccc(NS(=O)(=O)c3cc(Cl)c(Cl)cc3Cl)cc2)no1,0.43
Nc1ccc2nc(-c3ccc(Cl)cc3)[nH]c2c1,2
O=[N+]([O-])c1ccc(-n2ccc(C(F)(F)F)n2)cc1,-0.28
COc1ccc(Cc2nnc(SCCC(=O)O)o2)cc1,-0.58
Cc1cc(C)c2c(C)nn(-c3ccc(Br)cc3)c2n1,-0.29
Nc1sc(-c2ccccc2)cc1-c1n[nH]c(=S)n1-c1ccc(F)cc1,-0.78
CNCCCN1c2ccccc2CCc2ccccc21,5.6*!
O=C1OC(Nc2ccccc2Sc2ccc(Cl)cc2[N+](=O)[O-])c2ccccc21 (centres undefined),0.08
COC(=O)c1ccc2c(c1)N(C)S(=O)(=O)c1cnc(SCC(=O)Nc3ccccc3)nc1-2,5*
COc1ccc(C2Oc3c(OC)cccc3C3CC(c4ccccc4O)=NN32)c(OC)c1 (centres undefined),3.7
COc1cc(/C=N/Nc2nc3ccccc3s2)cc(OC)c1OC,3.5*
Nc1cc(=O)[nH]c2nnc(SCc3cccc(Oc4ccccc4)c3)n12,2.8
COc1ccccc1Oc1c(NS(=O)(=O)c2ccc(C(C)(C)C)cc2)nc(-c2ncccn2)nc1OCCO,18*
Cc1ccc(C(NC(=O)C(C)C)c2ccc3cccnc3c2O)cc1 (centres undefined),13
O=c1/c(=C/c2cccnc2)sc2nc(-c3ccccc3)c(-c3ccccc3)n12,-0.55
CC1/C=C/C=C/CC/C=C/C=C/C=C/C=C/C(O[C@@H]2O[C@H](C)[C@@H](O)[C@H](N)[C@@H]2O)CC(O)C(C(=O)O)C(O)CC(=O)CC(O)C(O)CCC(O)CC(O)CC(O)CC(=O)OC(C)C(C)C1O (some centres undefined),0.25
CCCCC[C@H](O)/C=C/[C@@H]1[C@@H](C/C=C\CCCC(=O)O)[C@@H](O)C[C@H]1O (tested in a mixture with another compound),-0.37
O=c1c(Cl)c(N2CCOCC2)cnn1-c1ccccc1,-0.99
COc1cccc(C(c2c[nH]c3ccccc23)c2c[nH]c3ccccc23)c1,0.33
CSc1nsc(SC)c1C(=O)NC(=O)Nc1cc(C)on1,-1
Cc1ccc2oc3c(c(=O)c2c1)C(c1cccc(O)c1)N(c1ccccn1)C3=O (centres undefined),1.7
SMILES,Dicer inh
COc1cccc(SCC(=O)NCCSCc2ccco2)c1,-0.15
C(=N\Nc1nnc2c(n1)[nH]c1ccccc12)/c1ccc2c(c1)OCO2,-0.7
COc1ccccc1Nc1nc(C)cs1,-0.15
O=C(CC1(O)C(=O)N(CN2CCOCC2)c2ccc(Br)cc21)c1ccc(Cl)cc1 (centres undefined),36
CCC(CO)NC(=O)c1cc2c(n(-c3ccc(Cl)cc3)c1=O)CC(C)(C)CC2=O (centres undefined),1.1
Clc1ccc(C2=NCCc3sccc32)cc1,-0.59
c1ccc(CNc2nc3ccccc3n2CCN2CCOCC2)nc1,5.4*
COc1ccc(C2Nc3ccccc3-c3cc(C)nn32)cc1O (centres undefined),3.6*
COc1cc(C2C(C#N)=C(C)NC3=C2C(=O)CC(c2ccc(Cl)cc2)C3)ccc1OC(C)=O (centres undefined),-0.11
COc1cccc2c1OC(c1cccs1)N1N=C(c3ccccc3O)CC21 (centres undefined),1.3
CN(CCOC(=O)C(C)(C)C)c1nc2cc(Cl)ccc2s1,-1.8
CCOc1ccc(C)cc1S(=O)(=O)n1cnc2cc(C)c(C)cc21,-0.21
Cn1c(SCC(=O)N/N=C/c2ccc(OCc3ccccc3)cc2)nnc1-c1ccccc1,-0.56
Cc1csc(NC(=O)Nc2ccc(C(F)(F)F)cc2)c1Cl,0.31
CCc1ccc2nc(Nc3ncc4c(n3)CC(c3ccco3)CC4=O)nc(C)c2c1 (centres undefined),-1.1
COC(=O)C1CCN(C(=O)Cn2cnc3c2c(=O)n(C)c(=O)n3C)CC1,4.6*
O=C1CC(Cc2ccc(Cl)cc2)C(=O)N1Cc1ccccc1 (centres undefined),3.3*
CC(=O)Oc1ccc(C2C(C(=O)OC3CCCCC3)=C(C)NC3=C2C(=O)CCC3)cc1 (centres undefined),-0.36
O=C1Nc2ccccc2/C1=C/c1c(Sc2ccc(Cl)cc2)nc2sccn12,5.7*
O=C1c2oc3ccccc3c(=O)c2C(c2cccc(Br)c2)N1c1ccccn1 (centres undefined),0.01
Fc1ccc(Cc2cnc(Nc3ccc(F)cc3)s2)cc1,0.63
O=c1oc(-c2ccc(Cl)cc2)nc2ccccc12,0.2
ON(Cc1cccc(C(F)(F)F)c1)Cc1cccc(C(F)(F)F)c1,16
O=C(CSC1=NC(=O)C(c2ccccc2)C(=O)N1)Nc1nc2ccccc2s1 (centres undefined),3
CCc1ccnc(NS(=O)(=O)c2ccc(C)c(Cl)c2)c1,0.91
SMILES,Dicer inh
Cc1ccc(C)c(S(=O)(=O)Nc2ccc3oc4c(c3c2)C(=O)CCC4)c1,-1.4
Cc1cc2nccc(-c3ccc(Cl)cc3)n2n1,1.4
CCOC(=O)C(=CN1CCC(C(c2ccccc2)c2ccccc2)CC1)C(=O)OCC,-0.41
CCCOC(=O)C1=C(C)NC2=C(C(=O)CCC2)C1c1ccco1 (centres undefined),-1.2
CC(=O)c1cc([N+](=O)[O-])c(SCCO)s1,0.5
Cc1ccc(-c2cnc(NCc3ccc(Br)cc3)n2C)cc1,3.3*
Cc1ccc(/C(C#N)=C2C=C(Cl)/C(=N/O)C=C\2Cl)cc1,3.8*
Cc1nn(C)c2[nH]c3c(c(=O)c12)CSC3,-0.11
